The source of these data is PubChem BioAssay (EPA / NIEHS).

The target of test [1] is Transcription factor E2F1 (Homo sapiens) (UniProt Q01094). Put plainly: ATG_E2F_CIS: Attagene CIS-FACTORIAL HepG2 Assay for human E2F Transcription Factor 1 (AID 2282935). As to conditions: HepG2 Attagene cis-reporter, E2F reporter RNA transcripts; actives raise or lower the signal. Summed up: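 Fluorescent RT-PCR products, digested with HpaI for 2 h at 37 C, are separated by capillary electrophoresis. Source RNA comes from transfected HepG2 cultures treated for 24 h.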

Test [2] in a line: ATG_E_Box_CIS: Attagene CIS-FACTORIAL HepG2 Assay for human Enhancer Box (E-box) (AID 2282936). As to conditions: HepG2 E-box cis-reporter transcription, actives raise or lower the signal. Summed up: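 Fluorescent reporter fragments separated by capillary electrophoresis gave the signal; mRNA came from HepG2 cells transfected with cis-element reporters and treated 24 h. Curves fitted bidirectionally relative to DMSO controls.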

A short description of test [3]: ATG_M_61_CIS: Attagene CIS-FACTORIAL HepG2 Assay for M61 Transcription Factor (Internal Marker) (AID 2282937). As to conditions: HepG2 Attagene CIS-FACTORIAL M61 internal marker reporter; actives raise or lower the signal. Summed up:
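This endpoint serves as an internal background control within a multiplexed HepG2 cis-reporter panel. Cells are exposed for 24 h; reporter mRNA is amplified, fluorescently labelled and sized by capillary electrophoresis, with DMSO as negative control.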

A short description of test [4]: ATG_EGR_CIS: Attagene CIS-FACTORIAL HepG2 Assay for human Early Growth Response 1 (EGR1) (AID 2282938). As to conditions: HepG2 Attagene CIS-FACTORIAL EGR reporter mRNA; actives raise or lower the signal. Summed up:
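HepG2, transient MRTU transfection (cis promoters), 24 h compound. RNA → RT (oligo-dT) → PCR → 6-FAM labelling → HpaI cut → CE fluorescence. Bidirectional fit, DMSO baseline.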

The nature of test [5]: ATG_M_19_CIS: Attagene CIS-FACTORIAL HepG2 Assay for M19 Transcription Factor (Internal Marker) (AID 2282939). As to conditions: HepG2 Attagene CIS-FACTORIAL M19 internal marker reporter; actives raise or lower the signal. Summed up: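 Signals come from fluorescence of labelled reporter-specific PCR fragments resolved by capillary electrophoresis, following 24 h treatment of HepG2 cells transfected with cis-promoter reporter units; activity was fitted in both directions relative to DMSO.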

Test [6] is described as follows: ATG_ERE_CIS: Attagene CIS-FACTORIAL HepG2 Assay for Estrogen Response Element (ERE) (AID 2282940). The note with it: HepG2 ERE cis-reporter, Attagene RNA transcript; actives raise or lower the signal. Summed up:
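Fluorescence of capillary-separated, FAM-labelled reporter cDNA fragments indicates reporter mRNA levels in HepG2 cells exposed to chemicals for 24 h. Transient transfection with cis-regulated units; data fitted in both directions against DMSO.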

Test [7] can be described thus: ATG_Ets_CIS: Attagene CIS-FACTORIAL HepG2 Assay for human Erythroblast Transformation Specific (ETS) (AID 2282941). The note with it: HepG2 ETS cis-reporter transcription, actives raise or lower the signal. The procedure, abridged: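 Multiplexed reporter transcript profiling: HepG2, 24 h treatment, total RNA to cDNA, PCR, 6-FAM labelling, HpaI cut, capillary electrophoresis. Gain- or loss-of-signal fitted against DMSO.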

Test [8] deals with Hepatocyte nuclear factor 3-beta (Homo sapiens) (UniProt Q9Y261). Put plainly: ATG_FoxA2_CIS: Attagene CIS-FACTORIAL HepG2 Assay for human Forkhead box A2 (FOXA2) (AID 2282942). As to conditions: HepG2 cis-reporter transcription factor activity, 24 h; actives raise or lower the signal. The procedure, abridged: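 Cells: HepG2, transient multiplex reporter transfection. Exposure 24 h. Detection: reporter-specific RT-PCR, fluorescent labelling, restriction digest, capillary electrophoresis. Analysis: bidirectional curve fit, DMSO as negative control.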

A short description of test [9]: ATG_FoxO_CIS: Attagene CIS-FACTORIAL HepG2 Assay for human Forkhead box O (FoxO) (AID 2282943). The note with it: HepG2 Attagene cis-reporter, FoxO element, mRNA; actives raise or lower the signal. Summed up: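 HepG2, transient MRTU transfection (cis element, endogenous TFs). Dose 24 h. TriZol RNA → oligo(dT) RT → PCR → 6-FAM primer extension → HpaI cut → CE. Gain/loss vs DMSO.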

The nature of test [10]: ATG_GATA_CIS: Attagene CIS-FACTORIAL HepG2 Assay for human GATA Binding Protein (AID 2282944). The note with it: HepG2 GATA cis-element reporter, Attagene multiplex mRNA; actives raise or lower the signal. Summed up: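 After transfecting HepG2 cells with multiple cis-regulated reporter units, chemicals are dosed for 24 h; isolated RNA undergoes RT-PCR and fluorescent labeling before capillary electrophoresis, with activity expressed against DMSO.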

SMILES strings stand for the structures. The source made the active and inactive calls. The calls were made as follows: active = hit-call score of the fitted dose curve at least 0.9, where 1 is the maximum; inactive = score below 0.9. Peptide text beside a SMILES is read from it.

Hepatocyte nuclear factor 3-beta (Homo sapiens), sequence (Q9Y261 whole entry, looked up): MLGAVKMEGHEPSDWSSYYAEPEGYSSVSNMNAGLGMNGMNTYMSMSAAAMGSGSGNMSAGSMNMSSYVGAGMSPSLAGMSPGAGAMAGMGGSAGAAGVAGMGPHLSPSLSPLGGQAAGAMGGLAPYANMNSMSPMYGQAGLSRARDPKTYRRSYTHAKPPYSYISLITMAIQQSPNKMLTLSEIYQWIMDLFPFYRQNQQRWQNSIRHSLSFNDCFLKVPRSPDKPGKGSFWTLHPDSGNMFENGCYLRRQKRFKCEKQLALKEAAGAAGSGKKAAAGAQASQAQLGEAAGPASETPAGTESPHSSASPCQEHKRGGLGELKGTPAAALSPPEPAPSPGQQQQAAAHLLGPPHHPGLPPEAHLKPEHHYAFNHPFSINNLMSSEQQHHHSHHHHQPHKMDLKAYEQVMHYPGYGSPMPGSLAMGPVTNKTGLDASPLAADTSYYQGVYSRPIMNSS
Transcription factor E2F1 (Homo sapiens), sequence (Q01094 whole entry, looked up): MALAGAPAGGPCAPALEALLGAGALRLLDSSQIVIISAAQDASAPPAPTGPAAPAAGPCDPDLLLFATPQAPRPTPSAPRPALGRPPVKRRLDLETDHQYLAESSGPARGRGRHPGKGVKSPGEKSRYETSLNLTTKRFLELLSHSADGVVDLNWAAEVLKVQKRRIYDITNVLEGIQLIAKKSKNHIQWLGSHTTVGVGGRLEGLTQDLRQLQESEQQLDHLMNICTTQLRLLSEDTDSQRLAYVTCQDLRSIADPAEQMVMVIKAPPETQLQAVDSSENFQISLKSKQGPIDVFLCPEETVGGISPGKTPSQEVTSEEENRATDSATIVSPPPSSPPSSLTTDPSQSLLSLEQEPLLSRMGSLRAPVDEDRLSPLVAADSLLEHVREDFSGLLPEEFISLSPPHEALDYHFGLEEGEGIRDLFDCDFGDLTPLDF

`CC1=CP(=O)(c2ccccc2)CC1` (stereo not given): the compound was classed as inactive in [1], in [2], in test [3], in test [4], in [5] and in test [6]. The result in test [7], in [8], in test [9] and in test [10] was inactive.
Take `CC(=O)c1ccccc1O`: the compound was classed as inactive in test [1], in test [2], in test [3], in [4], in [5] and in test [6]. In addition, the compound was called inactive in [7], in test [8], in test [9] and in test [10].
As to `CC(CC=O)CC(C)(C)C` (stereo not given), the outcome in test [1], in [2], in test [3], in test [4], in [5] and in test [7] was inactive. Besides, the call in test [8], in test [9] and in test [10] was inactive.
As to `O=C(Cl)c1ccc(C(=O)Cl)cc1`, the compound was classed as inactive in test [1], in [2], in test [3], in test [4], in [5] and in test [7]. Moreover, the compound was called inactive in test [8], in test [9] and in [10].
For `CC(C=O)c1ccccc1` (stereo not given), the compound was called inactive in [1], in test [2], in test [3], in test [4], in [5] and in test [7]. Besides, the call in test [8], in [9] and in test [10] was inactive.
As to `CC(=O)OC/C=C(/C)CCC=C(C)C`, the result in [1], in test [2], in [3], in [4], in test [5] and in test [7] was inactive. Also, the compound was called inactive in [8], in [9] and in test [10].
With `CCOB(OCC)OCC`, the compound was classed as inactive in test [1], in [2], in test [3], in test [4], in test [5] and in test [6]. For the same compound, the compound was classed as inactive in test [8], in test [9] and in [10].
Regarding `C=CCNCC=C`, the compound was called inactive in test [1], in test [2], in [3], in [4], in [5] and in test [6]. For the same compound, the call in [8], in test [9] and in [10] was inactive.
Take `C=CCOC(=O)c1ccc(C(=O)OCC=C)c(C(=O)OCC=C)c1`: the compound was called inactive in [1], in [3], in test [4], in test [5], in test [8] and in test [9]. Moreover, the compound was called inactive in [10]. The AC50 was 140 µM (active) in [2] and 22.8 µM (active) in [6].
On to `COC(=O)[C@H](Cc1ccccc1)NC(=O)[C@@H](N)CC(=O)O` (H-Asp-Phe-OMe), for which the compound was called inactive in [1], in [2], in [3], in test [4], in [5] and in test [7]. For the same compound, the call in [8], in [9] and in test [10] was inactive.
Take `Nc1cccc(N)n1`: the compound was called inactive in [1], in [2], in test [3], in test [4], in [5] and in test [8]. The compound was classed as inactive in test [9] and in test [10].
Turning to `Cc1c(C(=O)c2c[nH]n(C)c2=O)ccc(S(C)(=O)=O)c1C1=NOCC1`, the call in [1], in test [2], in [3], in test [4], in test [5] and in test [7] was inactive. The compound was called inactive in test [8], in test [9] and in test [10].
Regarding `CC(C)(CO)C(O)C(=O)NCCCO` (stereo not given), the outcome in test [1], in [2], in [3], in test [4], in test [5] and in [8] was inactive. Besides, the compound was classed as inactive in test [9] and in test [10].
Regarding `O=S(=O)(O)c1ccc(N=Nc2c(O)ccc3ccccc23)cc1`, the outcome in test [1], in test [2], in test [3], in test [4], in test [5] and in test [7] was inactive. For the same compound, the result in test [9] and in [10] was inactive. Moreover, in test [8], the AC50 was 7.83 µM (active).
As for `CCCCOC(=O)CCC(C)=O`, the compound was called inactive in test [1], in test [2], in [3], in [4], in [5] and in test [7]. Besides, the result in test [8], in [9] and in test [10] was inactive.
Take `CCCCC/C=C\C/C=C\CCCCCCCC(=O)O`: the result in test [1], in [2], in [3], in test [5], in test [7] and in test [8] was inactive. Further, the compound was called inactive in [9] and in [10]. For the same compound, in [4], the concentration at half-maximal activity (AC50) is 72.5 µM (active).
Regarding `COC(=O)c1ccc(C(=O)OC)c(C(=O)OC)c1`, the call in [1], in test [2], in [3], in [4], in test [5] and in [8] was inactive. For the same compound, the result in [9] and in test [10] was inactive.
Take `Clc1cc(Cl)c(Cl)c(Cl)c1Cl`: the call in [1], in test [2], in [3], in test [4], in test [5] and in [7] was inactive. The call in test [8], in test [9] and in test [10] was inactive.
As for `CCCCOCCOC(=O)COc1ccc(Cl)cc1Cl`, the compound was classed as inactive in [1], in test [2], in [3], in [4], in [5] and in test [7]. The compound was called inactive in test [8], in test [9] and in test [10].
On to `[Cl][Sc]([Cl])[Cl]`, for which the compound was classed as inactive in [1], in test [2], in test [3], in [4], in test [5] and in test [6]. Also, the outcome in test [8], in test [9] and in test [10] was inactive.
As to `Oc1ccc(/C=C/c2cc(O)cc(O)c2)cc1`, the outcome in test [1], in [2], in test [3], in test [4], in test [5] and in test [8] was inactive. In addition, the outcome in [9] and in [10] was inactive. The AC50 in test [7] is 153 µM (active).
For the compound `CC1OC(=O)C(C)OC1=O` (stereo not given), the call in test [1], in test [2], in [3], in test [4], in test [5] and in test [7] was inactive. Moreover, the result in [8], in [9] and in test [10] was inactive.
`N#Cc1ccc(C(c2ccc(C#N)cc2)n2cncn2)cc1`: the result in [1], in test [2], in test [3], in test [4], in test [5] and in test [7] was inactive. The outcome in [8], in test [9] and in [10] was inactive.
Take `O=C(O[C@@H]1Cc2c(O)cc(O)cc2O[C@@H]1c1cc(O)c(O)c(O)c1)c1cc(O)c(O)c(O)c1`: the call in test [1], in test [2], in test [3], in [4], in test [5] and in [7] was inactive. In addition, the compound was called inactive in test [8], in [9] and in test [10].
Regarding `Clc1cccnc1`, the call in test [1], in test [2], in test [3], in [4], in test [5] and in test [7] was inactive. For the same compound, the outcome in test [8], in test [9] and in [10] was inactive.
Take `O=C(O)/C=C/c1ccccc1`: the compound was classed as inactive in [1], in test [2], in test [3], in [4], in test [5] and in test [8]. Further, the compound was called inactive in test [9] and in [10].
In the case of `CC(C)C(=O)OCCc1ccccc1`, the compound was called inactive in [1], in test [2], in test [3], in test [4], in test [5] and in [7]. The compound was classed as inactive in test [8], in [9] and in test [10].
Regarding `O=C1CCCCCCCCCCC1`, the outcome in [1], in test [2], in test [3], in [4], in [5] and in [7] was inactive. For the same compound, the call in test [8], in [9] and in [10] was inactive.
